High-throughput results (PubChem)
ssDAF12 agonist: activates DAF-12 receptor from parasite S. stercoralis | 1% of 370,000 active | AID 652126 | HEK293 ssDAF-12/GRIP1 lit1-tk-luc reporter, luminescence; % of 3 µM dafachronic acid response | activation, % at 6.8 µM;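 active means activation above the mean over all tested compounds plus 3 SD, cut at about 0.9% in these data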;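 further: 0% = DMSO-only wells and 100% = 3 µM delta7-dafachronic acid wells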
hgDAF-12 ag: agonists of H. glycines DAF-12 nuclear receptor | HEK293 GAL4-hgDAF12 UAS-luciferase reporter, agonist luminescence; normalized to butyrate control | activation, % at 6.8 µM | 1.8% of 370,000 active | AID 687014;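 active means activation above a cutoff set at the mean of all screened compounds plus 3 SD, cut at about 10% in these data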;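 further: 0% = DMSO wells and 100% = sodium butyrate wells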
DAX1 inh-1: inhibits human nuclear receptor DAX1; HEK293 Gal4-DAX1 luciferase reporter, luminescence; inhibition, % at 6.75 µM; 0.99% of 340,000 active; AID 504766;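 active means inhibition above the mean over all tested compounds plus 3 SD, cut at about 4.2% in these data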;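 further: 0% = DAX1-transfected cells with DMSO and 100% = empty-vector control cells with DMSO; inhibition shows as a rise in luminescence from relieved DAX1 repression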
Target sequence (P51843 207-470 limits assumed): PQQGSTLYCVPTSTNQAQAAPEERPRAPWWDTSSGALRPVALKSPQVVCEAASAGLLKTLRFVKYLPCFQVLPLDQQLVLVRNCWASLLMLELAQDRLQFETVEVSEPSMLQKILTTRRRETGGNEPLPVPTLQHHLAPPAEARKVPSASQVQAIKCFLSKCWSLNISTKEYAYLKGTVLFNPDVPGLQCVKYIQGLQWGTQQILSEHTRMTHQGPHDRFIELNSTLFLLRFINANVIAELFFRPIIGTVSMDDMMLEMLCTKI
DAX1 inh-2: DAX1 (NR0B1) inhibition, primary screen; HEK293T StAR-luciferase reporter, SF-1/DAX-1 repression relief; inhibition, % at 6.8 µM; AID 652010; 1.1% of 370,000 active;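 active means inhibition above the mean over all tested compounds plus 3 SD, cut at about 3.6% in these data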;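 further: 0% = DAX-1 cells with DMSO and 100% = cells lacking DAX-1 with DMSO; higher inhibition means more luminescence from relief of DAX-1 repression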
hcDAF-12 act: activators of H. contortus DAF-12 nuclear receptor; HEK293 hcDAF-12 lit1-tk-luc reporter, luminescence; 0% DMSO, 100% Δ7-dafachronic acid; activation, % at 6.8 µM; 1.4% of 370,000 active;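 active means activation above the mean of all tested compounds plus 3 SD, cut at about 5.5% in these data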;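 further: 100% = response to 3 µM Δ7-dafachronic acid high control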
LXR ag: activates human LXR-beta, counter-screen for hcDAF-12 agonists; AID 743027; 3,400 tested, under 10 active; activation, % at 6.8 µM; HEK293 Gal4-LXR tk-luc reporter, luminescence, 24 h; normalized: DMSO 0%, positive control 100%; shares compounds with hcDAF-12 act;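 active means mean percent activation of the reporter above a cutoff set as the average over tested compounds plus their standard deviation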
hcDAF12 conf: confirmation of H. contortus DAF-12 agonists | HEK293 hcDAF-12 lit1-tk-luc reporter, luminescence; % of Δ7-dafachronic acid response | 61% of 3,400 active | activation, % at 6.8 µM | AID 743032 | shares compounds with hcDAF-12 act;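 active means mean activation across triplicate tests above the threshold derived from the earlier primary screen, cut at about 5.5% in these data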;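 further: 0% = DMSO only wells and 100% = 3 µM Δ7-dafachronic acid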
An asterisk follows results filed as active; . = no result given. Sampled rows, rich in hits. Any-hit rate of the full collection: about 4.1%.

SMILES	ssDAF12 agonist	hgDAF-12 ag	DAX1 inh-1	DAX1 inh-2	hcDAF-12 act	LXR ag	hcDAF12 conf
COc1ccc(-c2nc3c4ccccc4ccn3c2CN2CCCCC2)cc1	-1	4	2	0	7.0*	0	1
Brc1ccc(-c2csc(-c3ccncc3)n2)cc1	-1	7	0	0	0	.	.
CCOC(=O)Cc1nc(N2CCCN(C(C)=O)CC2)c2c(C)c(C(=O)OCC)sc2n1	-2	0	.	-1	6.9*	0	-2
Cc1cnn(-c2ccccc2)c1NC(=O)COCc1ccccc1	-1	-3	.	-1	-4	.	.
COc1ccc2nc(N=Nc3ccc(O)c4ccccc34)sc2c1	1	2	0	0	12*	0	2
CCN=C1NN=C(c2ccc(C)cc2)CS1	0	8	0	1	2	.	.
CCOC(=O)c1[nH]c2ccccc2c1NC(=S)Nc1ccccc1C	1.1*	6	2	3	10*	0	6.6*
Oc1ccccc1-c1nc2c3ccccc3c3ccccc3c2[nH]1	0	4	2	-1	7.5*	0	5
C/C(=N\Nc1nc2ccccc2[nH]1)c1ccc(C)o1	2.2*	8	0	1	7.5*	0	8.6*
COc1ccc(NC(=O)c2cccc(F)c2)cc1Cl	-1	9	2	0	2	.	.
O=C(N/N=C/c1c[nH]c2ccc(Br)cc12)c1ccncc1	-2	-2	-1	-1	0	.	.
CN=c1scc(-c2ccccc2F)n1/N=C/c1ccc(O)c(O)c1O	1	6	-2	3	7.2*	1	16*
CCc1nc2ccc(C(=O)NCCOc3ccc(OC)cc3)cn2c1N(C)CCCc1ccccc1	-1	-2	.	2	-1	.	.
NC(=O)[C@@H]1[C@@H]2C(=O)N(c3ccc(F)cc3)C(=O)[C@@H]2[C@H]2C=Cc3ccccc3N21	0	1	.	0	7.5*	0	5
COc1cccc2cc(-c3csc(CCn4nc(C)cc4C)n3)c(=O)oc12	-1	0	1	0	-2	.	.
CS(=O)(=O)N[C@@H]1C[C@@H]2O[C@H](CO)CC[C@@H]2O[C@@H]1CCc1ccc(/C=C/c2ccccc2)cc1	-1	-6	.	-3	-4	.	.
O=c1[nH]c(-c2cccnc2)nc2sc(-c3ccccc3)cc12	-2	5	3	1	-1	.	.
Cc1ccc(S(=O)(=O)n2c(N)nc3ccccc32)cc1	-1	0	0	0	-2	.	.
C/C(=N\NC(=O)c1cc(C)[nH]n1)c1ccc(-c2ccccc2)cc1	0	2	1	0	2	.	.
CN(C)S(=O)(=O)c1cccc(C(=O)N2CCN(Cc3ccccc3)CC2)c1	-1	0	1	-1	-2	.	.
COc1ccccc1CN=c1c([N+](=O)[O-])nn(-c2ccc3c(c2)OCCO3)n1O	0	11*	2	3	9.0*	0	3
CCc1ccc2c(c1)C(=O)c1ccccc1C2=O	2.5*	11*	0	1	8.0*	1	9.8*
CN(C)CC(=O)N[C@@H]1C[C@@H]2O[C@@H](CO)CC[C@@H]2O[C@@H]1CCc1ccc(-c2ccc(F)cc2)cc1	-1	-1	.	-1	-1	.	.
O=C(c1cccs1)c1ccc(-c2cccs2)s1	2.1*	17*	-1	3	14*	2	14*
CCCN1CNc2c(c(=O)[nH]c(=S)n2CCc2cccc(Cl)c2Cl)C1	-2	1	.	.	-1	.	.
O=C(COC(=O)COc1ccc(Cl)cc1)Nc1cccnc1Cl	-1	-1	3	0	-2	.	.
